A word on the AC50: it is the concentration giving half of the maximal activity seen.

Records with an inconclusive call do not appear. Calls of active or inactive are those of the source. Rule for the calls, unless noted: active = hit-call score of the fitted dose curve at least 0.9, where 1 is the maximum; inactive = score below 0.9.

Estrogen receptor (Homo sapiens), sequence (P03372 whole entry, looked up): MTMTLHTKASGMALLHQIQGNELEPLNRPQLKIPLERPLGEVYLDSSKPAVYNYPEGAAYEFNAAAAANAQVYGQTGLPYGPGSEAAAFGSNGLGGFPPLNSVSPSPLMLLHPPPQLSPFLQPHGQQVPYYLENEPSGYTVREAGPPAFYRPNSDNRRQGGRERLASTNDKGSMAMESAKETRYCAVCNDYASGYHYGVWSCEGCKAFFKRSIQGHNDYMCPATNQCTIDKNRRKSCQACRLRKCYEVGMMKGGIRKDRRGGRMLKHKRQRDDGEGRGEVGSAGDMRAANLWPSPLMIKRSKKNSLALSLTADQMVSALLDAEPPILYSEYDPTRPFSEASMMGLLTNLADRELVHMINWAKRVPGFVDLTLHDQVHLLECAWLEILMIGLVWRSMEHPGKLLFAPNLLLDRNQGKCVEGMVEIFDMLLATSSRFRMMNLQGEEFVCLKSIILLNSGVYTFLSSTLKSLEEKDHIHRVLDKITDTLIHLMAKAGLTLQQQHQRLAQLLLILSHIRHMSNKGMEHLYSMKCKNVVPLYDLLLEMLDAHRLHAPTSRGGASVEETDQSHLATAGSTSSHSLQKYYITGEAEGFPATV

One experiment has as its target Estrogen receptor (Homo sapiens) (UniProt P03372). In words: CCTE_Deisenroth_AIME_384WELL_LUC_Shift: CCTE's 384-well Estrogen Receptor Transactivation Assay with AIME metabolic competence data shift (ERTA luciferase; difference in metabolism positive and negative), Deisenroth Lab (AID 2284041).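 Note: shift is response with S9 minus without S9 so positive means metabolism raised ER signal.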 In short, it runs like this:
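Test chemicals (0.002–200 uM, 10-point) were pre-incubated 2 h with alginate microspheres containing phenobarbital/beta-naphthoflavone-induced male Sprague Dawley rat liver S9 or water, then medium was transferred to VM7Luc4E2 cells for 24 h luciferase readout; shift = S9-positive minus S9-negative normalized response.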
`OCCOCCOCCOCCO`: the result was inactive.
For `CN(C)CCCN`, the outcome was inactive.
In the case of `CCCCCCCCCC=O`, the result was inactive.
Still for that read-out and setting: next, `NCCCN1CCOCC1`: “inactive”; `CCCCCCCCCCCCCC(=O)O`: “inactive”.
In the case of `CC(=O)OCCOC(C)=O`, the result was inactive.

System in a further experiment: not listed separately
In words: CCTE_Shafer_MEA_dev_burst_rate: CCTE's Neural Network Formation Assay for Burst Rate, Shafer Lab (AID 2284042).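 For AC50: potency for loss of burst rate below DMSO control.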 In short, it runs like this: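 Primary rat cortical neurons on PEI-coated 48-well MEA plates (laminin added with cells at plating) (16 electrodes/well), exposed from plating to day 12, dosing renewed at DIV 5 and 9. Burst rate averaged over active electrodes, recorded DIV 5, 7, 9, 12, summarized as AUC; loss versus DMSO.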
`N#Cc1ccc(CC(=NNC(=O)Nc2ccc(OC(F)(F)F)cc2)c2cccc(C(F)(F)F)c2)cc1`: the AC50 is 240 nM (active).
Regarding `CN(C)C(=N)N=C(N)N`, the outcome was inactive.
Consider `c1ccc2c(c1)c1cccc3ccc4cccc2c4c31`, for which the call was inactive.

System in a further experiment: not listed separately
In words: CCTE_Shafer_MEA_dev_bursting_electrodes_number: CCTE's Neural Network Formation Assay for Number of Bursting Electrodes, Shafer Lab (AID 2284043; active = hit-call score of the fitted dose curve at least 0.9, where 1 is the maximum;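 for AC50: potency is for loss of bursting electrodes relative to DMSO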). The procedure, abridged:
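Number of electrodes reaching ≥1 burst every 2 min was recorded at DIV 5, 7, 9 and 12 and collapsed as trapezoidal area under the curve. Cultures were rat cortical neurons on MEA plates, dosed continuously from plating with medium and treatment refreshed on DIV 5 and 9.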
As for `N#Cc1ccc(CC(=NNC(=O)Nc2ccc(OC(F)(F)F)cc2)c2cccc(C(F)(F)F)c2)cc1`, the AC50 was 297 nM (active).
As for `CN(C)C(=N)N=C(N)N`, the molecule was called inactive.
On to `c1ccc2c(c1)c1cccc3ccc4cccc2c4c31`, for which the AC50 was 3330 nM (active).

System in a further experiment: not listed separately
In words: CCTE_Shafer_MEA_dev_per_burst_interspike_interval: CCTE's Neural Network Formation Assay for Burst Interspike Interval, Shafer Lab (AID 2284044).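 For AC50: potency for a decrease of within-burst interspike interval below DMSO level.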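 Note: mean spike spacing inside bursts as AUC over recordings on days 5 7 9 12.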 In short, it runs like this:
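Spontaneous activity of maturing rat cortical networks is recorded on DIV 5, 7, 9 and 12 under chronic compound exposure beginning at plating. Endpoint: burst interspike interval well-mean, collapsed into trapezoidal AUC and fitted in the negative direction relative to DMSO.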
As to `N#Cc1ccc(CC(=NNC(=O)Nc2ccc(OC(F)(F)F)cc2)c2cccc(C(F)(F)F)c2)cc1`, the AC50 is 301 nM (active).
In the case of `CN(C)C(=N)N=C(N)N`, the result was inactive.
As to `c1ccc2c(c1)c1cccc3ccc4cccc2c4c31`, the molecule was classed as inactive.

System in another experiment: not listed separately
In words: CCTE_Shafer_MEA_dev_burst_duration_mean: CCTE's Neural Network Formation Assay for Mean Burst Duration, Shafer Lab (AID 2284045).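 For AC50: curve fitted for loss meaning shorter burst duration than DMSO.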 The procedure, abridged:
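Mean single-electrode burst duration (first to last spike), averaged over bursting electrodes per well, then integrated as area-under-curve across recordings at days 5, 7, 9 and 12. Rat cortical cultures on MEAs, compound present from plating, refreshed at feeds.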
With `N#Cc1ccc(CC(=NNC(=O)Nc2ccc(OC(F)(F)F)cc2)c2cccc(C(F)(F)F)c2)cc1`, the concentration at half-maximal activity (AC50) was 358 nM (active).
For the molecule `CN(C)C(=N)N=C(N)N`, the result was inactive.
As to `c1ccc2c(c1)c1cccc3ccc4cccc2c4c31`, the molecule was classed as inactive.

System in the next experiment: not listed separately
In words: CCTE_Shafer_MEA_dev_interburst_interval_mean: CCTE's Neural Network Formation Assay for Mean Interburst Interval, Shafer Lab (AID 2284046).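 Note: well-mean interburst interval of bursting electrodes as AUC over four recording days; curve fitted for decrease in interburst interval relative to DMSO.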 The procedure, abridged:
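Recordings on days 5, 7, 9 and 12 give well-mean interburst interval across actively bursting electrodes, summarized as area under the curve. Cultures: rat cortical neurons, continuous exposure from day 0, compound renewed at feeds; decrease analyzed versus DMSO.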
Consider `N#Cc1ccc(CC(=NNC(=O)Nc2ccc(OC(F)(F)F)cc2)c2cccc(C(F)(F)F)c2)cc1`, for which the AC50 is 63.2 nM (active).
`CN(C)C(=N)N=C(N)N`: the call was inactive.
On to `c1ccc2c(c1)c1cccc3ccc4cccc2c4c31`, for which the outcome was inactive.

System in a further experiment: not listed separately
In words: CCTE_Shafer_MEA_dev_inter_network_spike_interval_mean: CCTE's Neural Network Formation Assay for Mean Inter-network Spike Interval, Shafer Lab (AID 2284047).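 For AC50: potency for a decrease in mean inter-network spike interval below DMSO.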 The procedure, abridged: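 Primary rat cortical neurons on 16-electrode MEA wells, exposed from plating day 0 through DIV 12, compound renewed at DIV 5 and 9 media changes. Mean interval between network-spike peaks recorded DIV 5, 7, 9, 12; collapsed as trapezoidal AUC, fitted downward versus DMSO.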
On to `N#Cc1ccc(CC(=NNC(=O)Nc2ccc(OC(F)(F)F)cc2)c2cccc(C(F)(F)F)c2)cc1`, for which the AC50 was 634 nM (active).
With `CN(C)C(=N)N=C(N)N`, the result was inactive.
Regarding `c1ccc2c(c1)c1cccc3ccc4cccc2c4c31`, the AC50 is 18600 nM (active).

System in another experiment: not listed separately
In words: CCTE_Shafer_MEA_dev_network_spike_number: CCTE's Neural Network Formation Assay for Number of Network Spikes, Shafer Lab (AID 2284048).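 For AC50: fit as a loss of signal meaning fewer network spikes than DMSO.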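 Note: synchronized bursts across electrodes counted on days 5 7 9 12 and integrated as AUC.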 In short, it runs like this:
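Number of network spikes (coordinated firing across electrodes) recorded on days 5, 7, 9 and 12 and summarised as area under the curve. Rat cortical cultures on MEA, continuous compound exposure with full medium/treatment exchange at DIV 5 and 9.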
On to `N#Cc1ccc(CC(=NNC(=O)Nc2ccc(OC(F)(F)F)cc2)c2cccc(C(F)(F)F)c2)cc1`, for which the AC50 was 763 nM (active).
Regarding `CN(C)C(=N)N=C(N)N`, the call was inactive.
Take `c1ccc2c(c1)c1cccc3ccc4cccc2c4c31`: the molecule was classed as inactive.

System in a further experiment: not listed separately
In words: CCTE_Shafer_MEA_dev_network_spike_peak: CCTE's Neural Network Formation Assay for Mean Number of Electrodes in Network Spike, Shafer Lab (AID 2284049).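 For AC50: fitted for loss of signal meaning fewer electrodes in network spikes than DMSO.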 The procedure, abridged:
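Rat cortical primary culture, 1.5 x 10^5 cells/well, 48-well MEA (16 electrodes/well). Dosing day 0 through DIV 12, full media/compound exchange DIV 5, 9. AxIS adaptive spike detection; AUC over days 5/7/9/12; loss-of-signal vs DMSO.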
With `N#Cc1ccc(CC(=NNC(=O)Nc2ccc(OC(F)(F)F)cc2)c2cccc(C(F)(F)F)c2)cc1`, the concentration at half-maximal activity (AC50) is 1120 nM (active).
For `CN(C)C(=N)N=C(N)N`, the molecule was classed as inactive.
On the same count and under the same terms, to `c1ccc2c(c1)c1cccc3ccc4cccc2c4c31` belongs “inactive”.

The subject of another experiment is DIO2 (gene 1734). In words: CCTE_GLTED_hDIO2: CCTE's human Deiodinase 2 (DIO2) Inhibition Assay, Great Lakes Toxicology and Ecology Division (GLTED) Lab (AID 2284050; active = hit-call score of the fitted dose curve at least 0.9, where 1 is the maximum). The procedure, abridged: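 Inhibition is judged by reduced iodide release: uninhibited human DIO2 frees iodide from substrate over 3 h, measured afterward by Sandell-Kolthoff colorimetry. Iodinated chemicals or nitrite, iron and thiocyanate may interfere.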
With `CCC(=O)/C=C/C1C(C)=CCCC1(C)C` (stereo not drawn), the AC50 was 93100 nM (active).
For the molecule `O=C(Oc1ccccc1)c1ccc(O)cc1`, the AC50 is 72200 nM (active).
Regarding `CCCCCCCCCCCCN`, the molecule was called inactive.

Values taken from PubChem BioAssay (EPA / NIEHS).
